Experimental data as given in PubChem BioAssay AID2314 (National Center for Advancing Translational Sciences (NCATS), 2010).
The whole screen tested about 300,000 compounds, of which about 37,000 (12%) were called active. This is one part of a sample in which actives are shown more often than they occur. Rule as the data show it: active = max response mostly above about 13% (no sharp cut-off); inactive = mostly below about 14%.

Assay: Cycloheximide Counterscreen for Small Molecule Inhibitors of Shiga Toxin; also: read at 38.3 µM for the half of the compounds with a filed dose; 0% is about no effect
Details: cell reporter, cycloheximide protein synthesis inhibition counterscreen; active compounds read high

Structure (SMILES) | max response
COC(=O)c1c(C)[nH]c(C(=O)NCCc2ccc(S(N)(=O)=O)cc2)c1C | -10.2% (inactive)
Fc1ccc(-n2c(Cc3ccccc3)nnc2SCc2nc(-c3ccc(Cl)cc3)no2)cc1 | -3.26% (inactive)
Cn1ccc(=NC=C(C#N)C#N)c2ccccc21 | 1.04% (inactive)
CC(C)(C)c1ccc(CCC2OCC(CN3CCOCC3)O2)cc1 (configuration not stated) | 16.4% (inactive)
C[C@H](NC(=O)[C@@H]1Cc2ccccc2CN1C(=O)OC(C)(C)C)C(=O)NC1CCCC1 | 0.878% (inactive)
COCCN(C(=S)Nc1cccc(Cl)c1C)C(C)c1ccco1 (configuration not stated) | 5.55% (inactive)
CCCNC(=O)c1cnc(-c2ccccc2)nc1-c1ccccc1 | -6.13% (inactive)
O=C(Nc1nnc(SCc2ccccc2Cl)s1)c1cccc([N+](=O)[O-])c1 | -4.31% (inactive)
CN1CCN(c2ccc(NC(=O)c3ccccc3)cc2)CC1 | 30.4% (active)
O=C(CCc1n[nH]c(=O)[nH]c1=O)N/N=C/c1ccc(Br)o1 | -9.24% (inactive)
O=S(=O)(NCCc1ccc(Cl)cc1)c1cccs1 | 7.85% (inactive)
COc1cccc(NC(=O)C(=O)c2cn(CC(=O)N3CCOCC3)c3ccccc23)c1 | 37.8% (active)
COCCCNC(=O)/C=C/c1ccc(OCc2c(F)cccc2Cl)cc1 | -7.84% (inactive)
Cc1c(Cl)c([N+](=O)[O-])nn1CC(=O)NCCCN1CCOCC1 | -1.84% (inactive)
Cc1nn(-c2ccccc2)c(C)c1/C=C/C(=O)OC(C)C(N)=O (configuration not stated) | 18.6% (active)
O=C1c2ccccc2C(=O)C1c1ccccc1 | 6.52% (active)
O=C(NC(=S)Nc1ccc(Cl)cc1Cl)C1CC1 | 39.5% (active)
CSc1ccccc1NC(=O)c1cc(C2CC2)on1 | 37.7% (active)
Cc1cc(N2CCOCC2)nc2ccc(NC(=S)N3CCN(Cc4ccccc4)CC3)cc12 | 3.98% (inactive)
O=C(Nc1ccccc1)O/N=C1\CCCCC1c1ccc([N+](=O)[O-])cc1[N+](=O)[O-] (configuration not stated) | -0.778% (inactive)
COc1cccc(CC(=O)Nc2ccc(-c3csc(C)n3)cc2)c1 | 15.4% (inactive)

Structure (SMILES) | max response
c1ccc(COc2ccccc2CNCc2cccnc2)cc1 | 2.03% (inactive)
COc1cc(C2OC(c3cc(OC)c(OC)c(OC)c3)C(C)C2C)cc(OC)c1OC (configuration not stated) | 8.36% (inactive)
O=C(CC1Nc2ccccc2NC1=O)Nc1ccccc1NC(=O)CC1Nc2ccccc2NC1=O (configuration not stated) | 34.5% (active)
N#Cc1c(NC(=O)C2CC(Cl)=CCC2C(=O)O)sc2c1CCCCC2 (configuration not stated) | -1.59% (inactive)
Cc1ccc(C)c(NC(=O)c2ccc(OC(=O)c3ccco3)cc2)c1 | 12.4% (inactive)
COc1ccc2oc(N)c(C=O)c(=O)c2c1 | 11.3% (inactive)
CNC(=O)c1nnc(Cc2ccc(Cl)cc2)o1 | 11.5% (inactive)
COCCOC(=O)c1[nH]c2c(c1C)C(=O)CC(c1ccc(OC)cc1)C2 (configuration not stated) | 7.29% (inactive)
c1ccc2cc3[nH]c(CN4CCCCC4)nc3cc2c1 | 31.1% (inactive)
CC(C)CCn1c(=O)c2c(nc3n2CCCN3Cc2ccccc2)n(C)c1=O | -1.82% (inactive)
O=C1/C(=C/c2ccc3c(c2)OCO3)Oc2cc(OCC(=O)N3CC(O)C[C@H]3C(=O)O)ccc21 (some centres not stated) | 0.739% (inactive)
COc1ccc(/C=C2\SC(=S)N(CC(=O)NNC(=O)c3ccncc3)C2=O)cc1 | 5.86% (inactive)
Oc1ccc(CN2CCN(c3ncccn3)CC2)cc1 | -3.1% (inactive)
O=c1[nH]c(SCc2cccc(F)c2)nc2ccccc12 | 0.0734% (inactive)
COc1cc2c(cc1/C=C1/NC(=O)N(c3ccccc3)C1=O)OCO2 | 6.72% (inactive)
Cc1cc(-c2ccc(C)c(S(=O)(=O)NC(C)Cc3ccco3)c2)on1 (configuration not stated) | 17.2% (inactive)
NS(=O)(=O)c1cccc(NC(=O)COC(=O)/C=C/c2ccco2)c1 | 0.371% (inactive)
Cc1ccc2c(c1)N(C(=O)CCC(=O)N1CCc3ccccc3C1)CCO2 | 13.8% (inactive)
Cc1ccc(-c2nc3ccccc3[nH]2)cc1N | 34.2% (inactive)
O=C(/C=C/NNC(=O)c1cccc(Br)c1)c1ccccc1 | 22.3% (inactive)
O=C1C2N=NN(CC(=O)N3N=C(c4cccc5ccccc45)CC3c3ccccc3)C2C(=O)N1c1ccccc1 (configuration not stated) | -3.29% (inactive)

Structure (SMILES) | max response
CCC(=O)N1CCc2cc(S(=O)(=O)CCC(=O)N3CCN(c4ccccc4F)CC3)ccc21 | 2.85% (inactive)
Cc1cc(C)cc(NC(=O)C2CCCN2S(=O)(=O)c2cccc3cccnc23)c1 (configuration not stated) | 0.222% (inactive)
COCCOC(=O)c1sc(=S)n(CCOC)c1N | -1.77% (inactive)
Cc1nonc1C(=O)N/N=C/c1ccc(O)cc1 | 37.3% (active)
O=C1c2ccccc2NC(c2ccc(-c3cccc(Cl)c3)o2)N1O (configuration not stated) | 38.7% (active)
COc1ccc(C(=O)Cc2cnn(-c3ccccc3)c2)c(O)c1 | 39.4% (active)
CN(C)S(=O)(=O)c1cccc(C(=O)OCC(=O)N2CCCC2=O)c1 | -2.94% (inactive)
O=C(c1cc(COc2cccc(C(F)(F)F)c2)on1)N1CCSCC1 | -0.615% (inactive)
CCC(C)N1CC(=O)N2Cc3[nH]c4ccccc4c3C[C@H]2C1=O (some centres not stated) | -5.44% (inactive)
CCc1ccc(NC(=O)c2ccc(Cn3cc([N+](=O)[O-])cn3)cc2)cc1 | 26.2% (active)
Cc1ccc2c(c1)N(CC(=O)NCCc1ccc(Cl)cc1)C(=O)c1cccnc1O2 | -1.47% (inactive)
Cc1nccc(-c2ccc(-n3c(C)ccc3C)cc2)n1 | 1.97% (inactive)
COc1ccc(-c2nc(CS(=O)(=O)CC(=O)NCc3cccc(Br)c3)c(C)o2)cc1 | 6.41% (inactive)
O=C(Oc1ccc(Br)cc1)c1cccnc1 | 7.39% (inactive)
CCc1ccc(-c2nn(-c3ccccc3)cc2CSC(=N)N)cc1 | -12.4% (inactive)
COc1cc(Nc2nc3ccc(Cl)cc3n3cnnc23)cc(OC)c1OC | -8.65% (inactive)
O=C1COc2ccc(NC(=O)N3CCN(c4ccc(F)cc4)CC3)cc2N1 | -3.27% (inactive)
CC(=O)N1CCc2c(sc(NC(=O)CCS(=O)(=O)c3ccccc3)c2C#N)C1 | 6.75% (inactive)
CC/C(=N\NC(=O)c1ccccc1O)c1c(O)n(Cc2ccccc2)c(=O)[nH]c1=O | 23% (active)
O=C(NCc1ccco1)c1cccn2c(=O)c3c4c(sc3nc12)CCCC4 | 13.5% (inactive)
